According to PMC5540273 (PLoS ONE, 2017):
“And” between values parts separate entries of the source, which are not always exact repeats. Identical values can stand only once.

Each molecule was assayed on EPHB6. Details: concentration: 1 μM, replicates: in singlicate; 1 µM; n = 1.
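Further: KINOMEscan kinase panel screen.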

| SMILES | %Inh |
| --- | --- |
| NCCNS(=O)(=O)c1ccc(-c2ccnc3[nH]ccc23)cc1 [GSK977617] | 13% and 24% |
| CC(C)(CN)c1nc(-c2ccc(Cl)c(O)c2)c(-c2ccncc2)[nH]1.O=C(O)C(F)(F)F [SB-477794] | 2% and 28% |
| Cl.Cl.Cl.Fc1ccc(-c2ncn(C3CCNCC3)c2-c2ccnc(Nc3ccccc3)n2)cc1 [SB-238039] | 3% and 0% |

Same assay, conditions: concentration: 1 μM, replicates: in singlicate; n = 1

| SMILES | %Inh [%] |
| --- | --- |
| N#Cc1c(N2CCOCC2)sc(-c2ccn[nH]2)c1-c1ccc(Cl)cc1 | 38 |
| c1ccc(-c2cc(-c3c[nH]nc3-c3ccccn3)ccn2)cc1 [GW576604] | 0 |
| O=C(NCCCN1CCOCC1)c1cccc(Nc2nccc(Nc3ccc(Oc4ccccc4)cc3)n2)c1 [GW663929] | 55 |
| CCCCCc1nc2c(N)ncnc2n1CCCCC [SKF-97255] | 6 |
| Cc1c(Cn2c(C)nn3c(=O)cc(N4CCOC(C)C4)nc23)cccc1C(F)(F)F (centres unmarked) [GSK2344444] | 0 |
| O=C(NCCNc1ccnc(Nc2ccc(F)cc2)n1)c1cc2ccccc2s1 [GSK1379874] | 11 |
| CC(C)Oc1ccc2c(-c3ccnc(Nc4ccc(N5CCN(C)CC5)cc4)n3)cnn2n1 [GW696155] | 70 |
| COc1cc2c(cc1OCCN1CCN(C)CC1)ncc1c3ccc(C#N)cc3[nH]c21 | 53 |
| CC(=O)Nc1ccc(COc2ccc(Nc3ccnc4cc(-c5ccccn5)ccc34)cc2)cc1.Cl [GW440148] | 53 |
| CC(C)(C)n1cnc2c(N)ncnc21 [SKF-97359] | 0 |
| CN(C1=C(c2ccccc2)C(=O)NC1=O)c1ccccc1 [SB-334860] | 20 |
| Cl.Nc1ncnc2occ(-c3ccc(NC(=O)Nc4cc(C(F)(F)F)ccc4F)cc3)c12 [SB-707548] | 98.6 |
| NS(=O)(=O)c1cccc(-c2ccc3nccc(-c4cccc(S(N)(=O)=O)c4)c3c2)c1 [GW867253] | 0 |
| NS(=O)(=O)c1cccc(-c2ccc3ncc(N4CCOCC4)nc3c2)c1 [GSK1535721] | 25 |
| COc1ccc(CNC(=O)NC2CCN(c3ccnc(Nc4ccc(OC)cc4)n3)C2)cc1 (centres unmarked) [GSK1379727] | 26 |
| Cc1nnc(-c2ccc(C)c(-c3ccc(C(=O)Nc4ccc(NS(C)(=O)=O)cc4)cc3)c2)o1 [GW702865] | 10 |

| SMILES | %Inh [%] |
| --- | --- |
| Cc1nnc(-c2ccc3occ(-c4ccc(C(C)O)cc4)c3c2)o1 (centres unmarked) | 15 |
| [2H]C([2H])(c1cccc(C(F)(F)F)c1C)n1ccn2c(=O)nc(N3CCOCC3)cc12 [GSK2336394] | 11 |
| NCC(NC(=O)c1cc(-c2cn[nH]c2)c(-c2ccnc3[nH]ccc23)s1)c1ccccc1.O=C(O)C(F)(F)F.O=C(O)C(F)(F)F (centres unmarked) [GSK1325775] | 12 |
| O=C(NCCNc1ccnc(Nc2ccc(F)cc2)n1)Nc1ccccc1F [GSK1379880] | 17 |
| COc1ccc(S(=O)(=O)NC2CCN(c3cc(C)nc(Nc4cccc(C#N)c4)n3)CC2)cc1.O=C(O)C(F)(F)F [GSK1653539] | 14 |
| O=C1NC(=O)C(N2CCc3ccccc32)=C1c1cccc(Cl)c1 [SB-408010] | 0 |
| O=c1cc(N2CCOCC2)nc2n(Cc3cccc(Cl)c3Cl)c(C3CC3)nn12 [GSK2358994] | 33 |
| O=c1cc(N2CCOCC2)nc2n(Cc3cccc(F)c3)ccn12 [GSK2297430] | 0 |
| CSc1ccc(-c2cc3ncnc(SCC(=O)O)c3s2)cc1 | 33 |
| O=C(c1ccc(-c2cc(-c3c[nH]nc3-c3ccccn3)ccn2)cc1)N1CCOCC1 [GW812171] | 0 |
| COc1ccc(Nc2nccc(N3CCC(NC(=O)Nc4cc(C)ccc4C)C3)n2)cc1 (centres unmarked) [GSK1379741] | 0 |
| Fc1ccc(-c2nn3c(OCC(F)(F)F)cccc3c2-c2ccncc2)cc1 [GW514784] | 0 |
| N#Cc1ccc(-c2cc(-c3c[nH]nc3-c3ccccn3)ccn2)cc1 [GW693028] | 2 |
| COc1cc2ncn(-c3cc(OCc4sccc4Cl)c(C(N)=O)s3)c2cc1OC [GSK448459] | 28 |
| NS(=O)(=O)CCc1cccc(Nc2nccc(-c3c(-c4cccc(NC(=O)c5c(F)cccc5F)c4)nn4ccccc34)n2)c1 [GSK336735] | 97.1 |
| O=C(Nc1n[nH]c2cc(-c3cccc(F)c3)ccc12)C1CC1 [SB-735464] | 14 |

What follows are molecules tested on ERBB2. Details: concentration: 1 μM, replicates: in singlicate; 1 µM; n = 1.

| SMILES | %Inh |
| --- | --- |
| NCCNS(=O)(=O)c1ccc(-c2ccnc3[nH]ccc23)cc1 [GSK977617] | 37% and 0% |
| CC(C)(CN)c1nc(-c2ccc(Cl)c(O)c2)c(-c2ccncc2)[nH]1.O=C(O)C(F)(F)F [SB-477794] | 83% and 80% |
| Cl.Cl.Cl.Fc1ccc(-c2ncn(C3CCNCC3)c2-c2ccnc(Nc3ccccc3)n2)cc1 [SB-238039] | 92% and 79% |
